Several values for one entry are separate records, joined by “and”; a condition that tells them apart may be missing. Equal entries are not always repeated. About 83,000 compounds went through this panel and 20% of them were active in at least one assay; those are over-represented in the sample as a whole.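 Assay: single dose, 48 h. Readout: percent growth (0 = no net growth; negative = cell death). Active: <10.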 Activity calls are given as the source filed them.
tested on: HL-60(TB) leukemia; assay: NCI-60 one-dose screen, 48 h (100 = growth as untreated, 0 = no growth, -100 = all killed); conditions: 10 µM unless noted

SMILES	growth
CC1(O)CC(c2nc(-c3ccc4ccc(-c5ccccc5)nc4c3)c3c(N)nccn23)C1 (stereo not given)	17.5% (inactive)
COc1ccccc1NC(=O)Cn1cc(CN2CCN(c3ccnc4cc(Cl)ccc34)CC2)nn1	131% (inactive)
Fc1cc2c(cc1Cl)N(c1ncnc3ccc(-c4ccc5n[nH]nc5c4)cc13)CC2	69.3% (inactive)
Nc1c(N)c2ccccc2c2ccccc12	104% (inactive)
COc1cc(/C=C/C(=O)c2c(C)nc3ccccc3c2C)ccc1OCCCN1CCN(C(=O)c2ccco2)CC1	74.7% (inactive)
CNCCCNCCCCNCCCN1C(=O)c2ccc3c4c(ccc(c24)C1=O)C(=O)N(CCCNCc1ccccc1OC)C3=O	23% (inactive)
N=C(N)N=Nc1ccc(O)cc1	69% [100 µM] (inactive)
CCN(CC)c1ccc2c(c1)Oc1nc(N)c(C#N)c(N)c1C2Sc1ccc(OC)cc1 (stereo not given)	-16.6% (active)
COc1ccc(/C(C)=N/NC(=O)c2ccc(S(C)(=O)=O)cc2)cc1OC	50.9% (inactive)
O=C(OCc1ccc2c(Br)cc(Br)c(O)c2n1)c1cc2ccccc2[nH]1	-46.1% (active)
O=C(/C=C/c1c(-c2ccccc2)[nH]c2ccccc12)S(=O)(=O)c1ccccc1	-22.1% (active)
Cn1cc(-c2csc(-c3c[nH]c4ccc(Br)cc34)n2)c2cnccc21	-56.6% (active)
O=C1C2C3C=CC(O3)C2C(=O)N1Nc1ccccc1 (stereo not given)	102% (inactive)
CN(C)Cc1ccc(NC(=O)c2cncc(C#Cc3cnc(N)c4ncccc34)c2)cc1F	83.7% (inactive)
O=C(C[n+]1ccccc1)c1ccc2ccccc2c1	101% (inactive)
Cc1ccc(NC2=CC(=O)C(=O)c3ccccc32)c(C)c1	38% (inactive)
CCCCCCCCCCCCN1CCCC(C)C1 (stereo not given)	55.6% (inactive)
Nc1[nH][nH]c(=O)c1N=Nc1ccccc1	98.6% (inactive) and 102% (inactive)
COC(=O)c1ccc(CSc2nnc(-c3c(C)nc4ccc(C)cn34)o2)cc1	97.5% (inactive)
O=C(/C=C/CN1CCCCC1)Nc1cc2c(Nc3ccc(F)c(Cl)c3F)ncnc2cc1OCCOC(F)F	17.9% (inactive)
COc1ccc2c(c1)sc1nc(-c3ccc(N(C)C)cc3)cn12	65.4% (inactive)
COc1ccc(-n2ncn(CCCCCCn3cnn(-c4ccc(OC)cc4)c3=O)c2=O)cc1	86.7% (inactive)
CCN1C(=O)/C(=C/N2N=C(c3ccc(Cl)cc3)CC2c2ccc(OC)cc2)SC1=S (stereo not given)	67.1% (inactive)
COc1ccccc1NC(=O)N=Nc1c(O)[nH]c2ccccc12	93.8% (inactive)
COc1ccc2c(c1)C(=O)c1c-2c(OCCN(C)C)nc2cc(OC)c(OC)cc12	89.9% (inactive)

— PubChem BioAssay (NCI)
